# Measurements from PubChem BioAssay (Tox21).
# Inconclusive results are not listed. A call without a number means that no potency is given here. Unmarked numbers belong to inactive results. Calls of active or inactive are those of the source. Calls come from the whole dose curve; as a rule, active = well fitted cell-killing curve with a large enough effect in the repeat runs; inconclusive = weak or mixed curves, or effect the other way; inactive = flat fitted curve, though single readings scatter.
# Experiments:
# [1] = cAMP Responsive Elements (CRE) small molecule antagonists, cell-based qHTS assay: qHTS cell viability counter screen (AID 2060913); conditions: CRE-bla HEK293T viability, CellTiter-Glo luminescence, 5 h; series mostly up to 92.4 µM; note: nearly all actives have a fitted effect of over 40% in size
# Summary of the method: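 Cytotoxicity read in the same wells as the CRE-bla HEK293T antagonist assay: after 3 h compound with 0.25 uM NKH477 final and 2 h beta-lactamase substrate, CellTiter-Glo luminescence measured.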
# [2] = cAMP Responsive Elements (CRE) small molecule agonists, cell-based qHTS assay: qHTS cell viability counter screen (AID 2060914); conditions: CRE-bla HEK293T viability, CellTiter-Glo luminescence, 5 h; series mostly up to 92.4 µM;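 note: viability read after 3 h of compound exposure; nearly all actives have a fitted effect of over 50% in size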
# Summary of the method: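 CRE-bla HEK 293T cells, plated 18 h at 37 °C, were exposed to compounds for 3 h at 37 °C/5% CO2. Viability was then measured in the same wells by CellTiter-Glo luminescence after 30 min at room temperature.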
SMILES,Potency [1],Potency [2],"viability change, negative = cytotoxic [1]","activity change, negative = cytotoxicity [2]"
OCc1cc(C(O)CNCCCCCCOCCCCc2ccccc2)ccc1O (stereo not drawn),inactive,inactive,–,–
COC(C)=O,inactive,inactive,–,–
Sc1nc(S)nc(S)n1,inactive,inactive,–,–
CC(C)(C)C(=O)O,inactive,inactive,–,–
CCCCCCCCCCc1ccccc1,inactive,inactive,–,–
Cc1ccccc1N=O,inactive,inactive,–,–
C[C@@H]1CN(c2c(F)c(N)c3c(=O)c(C(=O)O)cn(C4CC4)c3c2F)C[C@H](C)N1,–,–,-4.19% [at 18.9 µM],-0.413% [at 18.9 µM]
NC(=O)c1cnccn1,inactive,inactive,–,–
CC1(C)S[C@@H]2[C@H](NC(=O)C(C(=O)O)c3ccccc3)C(=O)N2[C@H]1C(=O)O (stereo partly drawn),inactive,inactive,–,–
O=C(O)c1ccc(OCCN2CCCCC2)cc1,inactive,inactive,–,–
C=CCOC(=O)c1ccc(C(=O)OCC=C)c(C(=O)OCC=C)c1,inactive,inactive,–,–
CCCCC(CC)COC(=O)/C=C/c1ccc(OC)cc1 (stereo not drawn),inactive,inactive,–,–
O=C1NC(=O)c2cc([N+](=O)[O-])ccc21,inactive,inactive,–,–
O=C(NCc1ncc(C(F)(F)F)cc1Cl)c1c(Cl)cccc1Cl,inactive,inactive,–,–
Clc1ccc(Nc2nnc(Cc3ccncc3)c3ccccc23)cc1,inactive,inactive,–,–
CCn1cc(C(=O)O)c(=O)c2ccc(C)nc21,inactive,inactive,–,–
CCO[Si](OCC)(OCC)OCC,inactive,inactive,–,–
C=C[Si]1(C)O[Si](C)(C=C)O[Si](C)(C=C)O[Si](C)(C=C)O1 (stereo not drawn),inactive,inactive,–,–
CC(=O)N(CC(O)CO)c1c(I)c(C(=O)NCC(O)CO)c(I)c(C(=O)NCC(O)CO)c1I (stereo not drawn),inactive,inactive,–,–
